Pf apPOL inh – Pf-apPOL inhibitors, biochemical, fluorescence; Plasmodium falciparum apicoplast DNA polymerase (apPOL); Recombinant Pf-apPOL, molecular beacon fluorescence, 1.5 h; inhibition, % at 10 µM; hit rate 0.25% among 210,000; AID 1794808, 2022
mHTT CaM bind – mutant huntingtin-calmodulin interaction inhibitors – biochemical, AlphaScreen, primary screen; P42858; AlphaScreen His-mHTT/GST-CaM binding, luminescence; inhibition, % at 15 µM; hit rate 3.6% among 190,000
A number is an active result; i = inactive; nt = no result given. This is a sample that favours compounds with a hit; in the whole collection about 3.6% have one here. Cut-off read from the data, not from the text of the source: active = inhibition above about 50%; inactive = the rest.

SMILES	Pf apPOL inh	mHTT CaM bind
COc1ccc(C2C(=C(O)c3ccc(Cl)cc3)C(=O)C(=O)N2C)cc1 (centres undefined)	i	i
Cn1cc(CN2CCN(C(=O)c3ccc(F)cc3)CC2)ccc1=O	i	i
CCNC(=O)c1ccc(-c2noc(C)n2)cc1	i	i
O=[N+]([O-])c1ccc(-c2nc(C=Nc3cccc(C(F)(F)F)c3)c(O)o2)cc1	i	i
COc1cc2c(cc1OC)C(COc1ccccc1OC)N(C(=O)C(C)C)CC2 (centres undefined)	i	i
Cc1ccc(S(=O)(=O)N=C2C=C(Br)C(=O)C(Br)=C2)cc1	i	i
O=C(c1ccncc1)N1CCC(CCOCc2ccccc2F)CC1	i	i
CCOc1ccccc1CNC(=O)c1ccc(-n2nc(C)cc2C)nc1	i	i
Cc1cc(C)c(C(=O)N2CCC(CC(=O)NCc3cccc(Cl)c3)CC2)[nH]1	i	i
COc1ccc(-c2ccc(CN3C(CC(C)C)C(=O)N(Cc4cn(CCC5OCCCO5)nn4)CCS3(=O)=O)cc2)cc1OC (centres undefined)	i	i
COc1ccc(C2=NN3C(C2)c2ccccc2OC32CCCCC2)cc1 (centres undefined)	i	i
CC(C)(C)c1ccc(C(=O)ON=C(N)CSc2cccs2)cc1	i	nt
COc1ccccc1-n1c(CSc2ccccc2[N+](=O)[O-])n[nH]c1=S	i	nt
COCCN=C1Nc2ccccc2NC12CCCN(C(=O)Nc1ccc(OC)cc1)C2 (centres undefined)	i	100
Cc1ccc(CSc2nc3[nH]ncc3c(=O)n2-c2ccc(C)cc2)cc1	81	i
O=[N+]([O-])C(/C=C(\Cl)[N+](=O)[O-])=C(Nc1ccccc1)Nc1ccccc1	i	63
CC(C)(C)c1ccc(OCC(O)CN2CCCC2)c(C(C)(C)C)c1 (centres undefined)	i	i
O=C(Nc1cc(F)ccc1F)N1CCn2cccc2C1Cc1ccccc1 (centres undefined)	i	i
COc1cc(OC)c(CNc2ccc3c(c2)OCO3)cc1Br	i	100
O=C(NCCSc1c(-c2ccccc2)[nH]c2ccccc12)C12CC3CC(CC(C3)C1)C2	i	i
CCCCCc1cc(=O)oc2c(C(CCN3CCCCC3)c3ccc(OC)cc3)c(OC)cc(OC)c12 (centres undefined)	i	100.1
CCC(CO)NCC(O)Cn1c2ccccc2c2ccccc21 (centres undefined)	i	i
Cc1ccc(C(C)C)c(OCC(=O)Nc2ccc(C(=O)O)cc2)c1	i	i
CCn1cc2c3c(cccc31)CN(C(=O)Cc1cccc(F)c1)CC2	i	66
CC(=O)Nc1ccccc1/C=C/c1ccc2cccc(O)c2n1	i	i
SMILES	Pf apPOL inh	mHTT CaM bind
O=C(Nc1cccc(O)c1)C(Cc1ccc([N+](=O)[O-])cc1)N1C(=O)c2ccccc2C1=O (centres undefined)	i	i
Cc1ccc(-n2c(O)cnc2Nc2nc(C)cc(C)n2)cc1	i	i
N#Cc1cc2c(N)c(C(=O)Nc3ccccc3Oc3ccccc3)sc2nc1N	i	81
CCOc1ccccc1-c1nc(-c2ccc3ncn(C)c3c2)no1	i	i
CCc1ccc(-n2c(CN3CCN(C(=O)NC4CCCC4)CC3)nc3cccnc32)cc1	i	i
O=C(NCc1cccnc1-c1ccc(F)cc1)c1cccc(F)c1	i	i
O=C(CC1Sc2ccccc2NC1=O)NNC(=O)c1cc(C(F)(F)F)cc(C(F)(F)F)c1 (centres undefined)	58	nt
O=C(Nc1ccccc1Br)C1CCCN(c2nccc3sccc23)C1 (centres undefined)	i	i
Cc1ccc(N2C(=O)CSC2c2ccccc2[N+](=O)[O-])cc1 (centres undefined)	i	i
CCN(CC)S(=O)(=O)c1ccc(-c2csc(C)n2)s1	i	nt
Cc1cccc2sc(N(CCCN(C)C)C(=O)c3ccccc3Br)nc12	i	96
COc1cc(/C=C2\SC(NC(C)=O)=NC2=O)cc(I)c1O	i	i
Cc1cccc2c1NC(c1ccc([N+](=O)[O-])cc1)C1CC=CC21 (centres undefined)	i	i
CCC(=O)N1CCCC(c2ccnc(Nc3ccc(OC)cc3)n2)C1 (centres undefined)	i	i
O=C(C1CCCN(c2nccc3sccc23)C1)N1CCN(c2ccc(F)cc2)CC1 (centres undefined)	i	94.6
COc1ccccc1NCC(=O)c1ccc(C)c(C)c1	65	i
CSc1ccc(N2CC(c3nnc(NC(=O)c4cccc(F)c4)o3)CC2=O)cc1 (centres undefined)	i	62.4
NC(=O)c1cc2cc(Br)ccc2oc1=Nc1ccc(Br)cc1	i	i
O=C(Nc1cccc(F)c1)C1CC(=O)N(CCc2c[nH]c3ccc(F)cc23)C1 (centres undefined)	i	i
CN1CCN(Cc2cncc(-c3cc4ccccc4s3)c2)CC1	i	55
Cn1cc2c3c(cccc31)CN(C(=O)c1ccccc1F)CC2	i	i
Cn1c(SCC(=O)O)nnc1-c1ccc(NC(=O)c2ccccc2Cl)cc1	85	i
O=C(NCc1ccco1)N1CCc2c(nc3cc(-c4ccccc4Cl)[nH]n3c2=O)C1	i	i
O=C(Nc1nccs1)C1CC(=O)N(CCc2c[nH]c3ccc(Cl)cc23)C1 (centres undefined)	i	63
CC(C)c1cc(C2CCCN2Cc2ccc(O)cc2)no1 (centres undefined)	i	i
SMILES	Pf apPOL inh	mHTT CaM bind
CCN1C(=O)CN(Cc2ccc(C)cc2)C(=O)C1c1cccs1 (centres undefined)	i	i
O=C(CN1C(=O)C2C3c4ccccc4C(c4ccccc43)C2C1=O)Nc1cccc(Cl)c1 (centres undefined)	i	100
O=C(Nc1c2c(nn1-c1cccc(Cl)c1)CSC2)c1c(F)cccc1F	i	i
COc1ccc(O)c(/C=C2\C(=O)Nc3ccc(Br)cc32)c1	i	91
CCCCC(=O)Oc1cc(C)[nH]c(=O)c1[N+](=O)[O-]	i	i
O=c1[nH]c2ccc(S(=O)(=O)NCc3ccc4c(c3)OCO4)cc2[nH]c1=O	i	i
O=C1CSC(c2cn(-c3ccccc3)nc2-c2ccc(Cl)cc2)N1Cc1cccnc1 (centres undefined)	i	58
O=C(NCCN1CCCCC1)C1Cc2cc(C(F)(F)F)ccc2N2CCOCC12 (centres undefined)	i	i
Cc1cccc(C(=O)Nc2cc(-c3cccs3)no2)c1	i	i
COc1cccc(N2CCN(C(=O)c3sc4cccc(F)c4c3OC)CC2)c1	i	i
CCOc1ccccc1N(C)C(=O)c1cc(S(=O)(=O)NCc2ccccc2Cl)ccc1F	i	i
CCCC(=O)N1CCN(Cc2noc(-c3ccc(Cl)cc3Cl)n2)CC1	i	i
COc1cc([N+](=O)[O-])cc(C=Nc2cc(C(C)(C)C)cc(Cl)c2O)c1O	i	i
COc1ccc(C(C[N+](=O)[O-])c2c(O)cc(C)oc2=O)cc1 (centres undefined)	i	i
COc1ccc(C(CC(=O)N2CCCC2)c2c(OC)cc(OC)c3c(-c4ccccc4)cc(=O)oc23)cc1 (centres undefined)	i	81
COc1ccc(/C=C(\C#N)C(=O)Nc2ccc3c(c2)OCO3)cc1	i	i
Cc1c(N=c2scc(-c3ccc(Cl)cc3)n2Cc2ccco2)c(=O)n(-c2ccccc2)n1C	i	60.0
O=C1/C(=C/C=C/c2ccco2)CC/C1=C\C=C\c1ccco1	i	84
Clc1ccc2c(c1)Nc1ccccc1S2	nt	i
C=CCN1C(=O)NC(=O)/C(=C/c2ccc(-c3ccc([N+](=O)[O-])cc3C)o2)C1=O	i	i
NS(=O)(=O)c1ccc(CNC(=O)c2cc(-c3ccc(Cl)s3)nc3ccccc23)cc1	i	i
CSc1ccc(N2CC(c3nnc(NC(=O)c4ccc(Cl)cc4)o3)CC2=O)cc1 (centres undefined)	i	i
CCOC(=O)C1CCC(CNC(=O)N2CC(CC)Oc3ccccc32)CC1 (centres undefined)	i	i
COc1cc(C=Nc2ccccc2O)c([N+](=O)[O-])cc1OC	i	86
Cc1ccccc1C(=O)N1CCCC(c2ccnc(-c3ccc(F)cc3)n2)C1 (centres undefined)	i	73.4
